# TDP1 cell CPT = growth inhibition of DT40 Tdp1-/-;hTDP1 cells with camptothecin (screen for TDP1 inhibitors) | Potency, µM (titrated, usually from 46.2 µM), without a hit: top-dose activity change, negative = growth inhibition, usual class: inhibitors | chicken DT40 Tdp1-/-;hTDP1 cells + 20 nM CPT, ATP luminescence, 48 h | hit rate 12% among 420,000; also: nearly all actives have a fitted effect of over 55% in size
#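 Cell growth measured by CellTiter-Glo luminescence after a minimum 48 h, 37 C compound exposure with 20 nM CPT in Tdp1-knockout DT40 cells stably expressing hTDP1, seeded 400/well; qHTS titration format.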
# HT1080 IDH1KD tx = toxicity to HT-1080 IDH1 knockdown cells (counter line); hit rate 2% among 360,000; HT-1080 IDH1 knockdown viability, ATP luminescence, 48 h; Potency, µM (top dose mostly 46.1 µM), for inactives: top-dose activity, negative = toxicity, usual class: cytotoxic;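 also: 0% = DMSO wells and -100% = cell-free medium wells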
#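 After a 2 h attachment period, IDH1KD HT-1080 cells took pin-transferred compound for 48 h at 37 °C; ATP-based luminescence after 10 min room-temperature reagent incubation reported viability.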
# KB-3-1 cytotox = KB-3-1 parental cell cytotoxicity | KB-3-1 viability, CellTiter-Glo ATP luminescence, 72 h | hit rate 1.4% among 400,000 | AID 1347075 | Potency, µM (highest dose often 46.1 µM), hits mostly cytotoxic; also: nearly all actives have a fitted effect of over 60% in size
#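 KB-3-1 parental drug-naive adenocarcinoma cells in DMEM/10% FBS, incubated 72 h at 37 C with pin-transferred compounds across a concentration series. Viability by CellTiter-Glo luminescence; concentration-response curves fitted after normalization.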
# DT40 TDP1 no CPT = qHTS for Inhibitors of human tyrosyl-DNA phosphodiesterase 1 (TDP1): qHTS in cells in absence of CPT; DT40 Tdp1-/- hTDP1 cells, no CPT, ATP luminescence, 48 h; Potency, µM (top dose mostly 46.2 µM), for the others: at the top dose activity change, negative = growth inhibition, hits mostly inhibitors; hit rate 15% among 420,000; also: nearly all actives have a fitted effect of over 55% in size
#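 Cells were dispensed at 400 per well, compounds added by pin tool, plates incubated ≥48 hr at 37 °C, then CellTiter-Glo added for 30 min at room temperature before luminescence reading. Line: DT40 Tdp1-/- complemented with hTDP1; camptothecin omitted.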
# KB-V1 cytotox = kills drug-selected multidrug resistant KB-V1 cells | KB-V1 MDR cells viability, CellTiter-Glo, 72 h | hit rate 3.4% among 400,000 | Potency, µM (top dose mostly 46.1 µM), actives largely listed as cytotoxic; also: nearly all actives have a fitted effect of over 60% in size
#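 KB-V1 MDR subline cells in DMEM (phenol-red free, 10% FBS) exposed to compounds in qHTS concentration series for 72 h at 37 degrees C. Viability read by CellTiter-Glo luminescence; concentration-effect curves fitted after normalization and correction.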
# HT1080-NT tox = kills 2HG-producing HT-1080-NT fibrosarcoma cells | HT-1080-NT fibrosarcoma viability, CellTiter-Glo ATP luminescence, 48 h | hit rate 1.6% among 360,000 | Potency, µM (series often up to 46.1 µM), for the others: top-dose activity, negative = less viability, usual class: cytotoxic;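 also: NT is the 2HG producing partner of a matched IDH1 knockdown line; 0% = DMSO-treated cells and -100% = media-only wells without cells; nearly all actives have a fitted effect of over 55% in size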
#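 Toxicity toward the 2HG-producing NT line was scored as %Activity, normalised to DMSO and no-cell wells, from CellTiter-Glo luminescence after 48 hours' treatment.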
# Numbers without * were called inactive; i = inactive; ? = inconclusive; nt = not tested or not shown; [ ] = remark or other dose. Hits are enriched below; roughly 19% of the tested compounds scored in any of these assays. Calls follow the shape of the dose curve; as a rule, active = well fitted curve in the direction sought with a large enough effect; inconclusive = small, poorly fitted or top-dose-only effect, or another doubt; inactive = no such curve, though single readings can be large; an effect the other way counts as inactive or inconclusive. Unless noted, % is scaled to controls: 0 for no effect and ±100 for the full control effect; potency is read from the fitted curve at half-maximal effect.
SMILES,TDP1 cell CPT,HT1080 IDH1KD tx,KB-3-1 cytotox,DT40 TDP1 no CPT,KB-V1 cytotox,HT1080-NT tox
Cn1c(C(=O)NCCCN2CCCCCC2)cc2c(=O)n(C)c3ccccc3c21,18.4µM*,3.4%,i,?,i,4.6%
O=C1C(Cl)=C(NCc2ccco2)C(=O)c2ccccc21,11.6µM*,16.4µM*,?,8.2µM*,?,?
O=C(Cn1c(=O)n(Cc2ccc(C(=O)NCc3ccc4c(c3)OCO4)cc2)c(=O)c2ccccc21)Nc1ccc(F)cc1F,-7.1%,nt,i,?,i,nt
OC[C@H]1O[C@@H](c2nc3ccc(-c4nc(-c5cccs5)no4)cc3[nH]2)C[C@@H]1O,?,-9.7%,i,?,i,-8.2%
COc1cc2c(cc1NC(=O)COc1ccc(Br)cc1C)oc1ccccc12,-5.3%,nt,i,-4.2%,i,nt
Cc1ccc2c(=O)[nH]c(Nc3nc(C)cc(-c4ccccc4)n3)nc2c1,10.3µM*,20.1%,i,11.6µM*,i,4.2%
Cc1ccc(OCCn2cc(C(=O)C3CCCCC3)c3ccccc32)cc1,20.6µM*,nt,i,18.4µM*,i,nt
Cc1c(NC(=O)Cc2ccc(Cl)cc2)cccc1-c1nc2cccnc2s1,?,nt,i,16.4µM*,i,nt
CC(=O)c1cccc(S(=O)(=O)N2CCC(c3nc4ccccc4[nH]3)CC2)c1,-21.0%,-3.4%,i,-14.9%,i,-2.8%
Cc1ccc2c(Cl)c(C(=O)NCCCN3CCOCC3)sc2c1,-12.6%,-13.4%,?,-10.4%,?,-3.2%
COC(=O)c1cccc(C(=O)NCc2nc(-c3ccccc3NC(C)=O)oc2C)c1,5.0%[9.04 µM],nt,nt,-13.9%,nt,nt
Cn1cnc([N+](=O)[O-])c1Sc1nc(N)nc2c1ncn2C1CC(O)C(CO)O1 (configuration not stated),?,1.3µM*,3.66µM*,13µM*,5.17µM*,2.31µM*
COc1ccc(/C(N)=N/OC(=O)c2cccc([N+](=O)[O-])c2)cc1,?,10.7%,i,?,i,11.6%
Nc1c(Br)cc(Br)c2c1C(=O)c1c(cccc1S(=O)(=O)O)C2=O,-7.7%,-0.7%,i,?,i,-2.4%
O=C1c2oc3ccccc3c(=O)c2C(c2cccc(O)c2)N1c1nncs1 (configuration not stated),-12.4%,nt,nt,-3.7%,nt,nt
COc1ccccc1NC(=O)c1ccccc1N(Cc1ccccc1)S(C)(=O)=O,?,6.9%,i,?,i,5.0%
COc1ccc(C(=O)N2N=C(c3cccc(OC)c3)CC2(O)C(F)(F)F)cc1 (configuration not stated),?,-1.9%,i,23.1µM*,?,23.9%
Cc1ccc(CN2CCC(c3cc(-c4ccc(Cl)cc4)n[nH]3)CC2)cc1,16.4µM*,?,?,14.6µM*,?,-0.3%
O=C(NC1CCCC1)c1cccc2c1C(=O)c1ccc(/C=C/c3ccccc3)cc1S2(=O)=O,?,1.3%,?,18.4µM*,i,3.3%
COc1cccc(-n2c(C)nc3c(cnn3-c3ccc(Cl)cc3)c2=O)c1,8.2µM*,-1.7%,i,7.31µM*,i,7.8%
O=C(CSc1ccc(Cl)cc1)N1CCC(c2nc3ccccc3s2)CC1,25.9µM*,-6.8%[9.24 µM],?,?,10.3µM*,?
COc1ccc(-c2cc(C)no2)cc1S(=O)(=O)NCCCN1CCN(c2ccccc2)CC1,?,-12.5%,?,23.1µM*,?,-18.3%
CCOC(=O)CCCNC(=O)COC(=O)c1ccc(O)cc1,-9.0%,0.8%,i,-11.1%,i,0.3%
CCc1ccccc1NC(=O)CSC1=Nc2ccccc2C2=NC(Cc3ccccc3)C(=O)N12 (configuration not stated),16.4µM*,nt,i,?,?,nt
Cc1ccccc1SCC(=O)Nc1cc(C(F)(F)F)ccc1N1CCOCC1,?,-0.2%,i,?,?,2.5%

# Screening data: PubChem, National Center for Advancing Translational Sciences (NCATS)
